Results published in PubChem BioAssay AID492998 (Southern Research Specialized Biocontainment Screening …, 2010).
Among all 2,300 compounds or so, about 550 (24%) were called active. The rule behind the calls is not given here. Only a sample is shown. Measured potencies and affinities stand elsewhere.

Experiment: Vero E6 cell cytotoxicity, dose response, cytotoxicity control for non-replicating M. tuberculosis project, secondary assay (AID 492998)
Details: series mostly up to 20 µM
In the case of `Cc1ccc(C2=N/C(=C\c3cccnc3)C(=O)O2)cc1`, the outcome is reported as “inactive”.
For `CCOC(=O)c1cc(COc2cc(Cl)cc(Cl)c2)on1`, the outcome was “inactive”.
For `O=C(c1cc2ccccc2o1)c1nc2c(n1O)CCCCC2`, the outcome was “inactive”.
In the case of `Nc1cccn2c(-c3ccc(Cl)cc3)cnc12`, the outcome is reported as “inactive”.
In the case of `CC1(C(=O)OCC(=O)Nc2nnc(-c3ccccc3)o2)CC1(Cl)Cl` (stereo unspecified), the outcome is reported as “inactive”.
In the case of `CCOC(=O)C1CCCc2c1[nH]c1c(C(N)=O)cccc21` (stereo unspecified), the outcome is reported as “inactive”.
With `Cc1ccc(Oc2c(C(N)=O)cc([N+](=O)[O-])cc2[N+](=O)[O-])cc1` the outcome was “inactive”.
With `COc1cc(/C=C/c2ccc3c([N+](=O)[O-])cccc3n2)ccc1OCC(=O)O` the outcome was “inactive”.
For `CCC1CCc2sc(C(=O)NNC(=O)c3ccncc3)cc2C1` (stereo unspecified), the outcome was “inactive”.
With `CN(CCS(=O)(=O)c1ccc(Cl)cc1)Cc1cccnc1` the outcome was “inactive”.
In the case of `CC(=O)c1ccc(NC(=O)c2cc(CC(C)C)on2)cc1`, the outcome is reported as “inactive”.
With `CC(C)(C)Nc1nc(NC(C)(C)C)nc(-n2ccnc2)n1` the outcome was “inactive”.
In the case of `O=C(NC(=S)Nc1ccc(F)cc1)C1CCCCC1`, the outcome is reported as “inactive”.
For `COC(=O)COc1cccc(NC(=O)c2ccc(Cl)cc2)c1`, the outcome was “inactive”.
In the case of `CCc1ccc(OCC(=O)Nc2ccncc2)c(Br)c1`, the outcome is reported as “inactive”.
In the case of `O=C(Oc1cccnc1)c1ccc(Cl)c(Cl)c1`, the outcome is reported as “inactive”.
In the case of `O=C(NNC(=O)c1ncc(Cl)c(Cl)c1Cl)c1ccc(F)cc1`, the outcome is reported as “inactive”.
In the case of `CC(C)c1ccc(OCC(=O)NNC(=O)c2cnccn2)cc1`, the outcome is reported as “inactive”.
With `Cc1cc(NC(=O)COc2ccccc2)ccc1Cl` the outcome was “inactive”.
For `Cc1cc(OCC(=O)Nc2ccncc2)ccc1Br`, the outcome was “inactive”.
With `CCc1ccc(NC(=O)C(=O)NNC(=O)COc2cccc(OC)c2)cc1` the outcome was “inactive”.
With `Cc1cc(Br)ccc1OCC(=O)NNC(=O)C(=O)Nc1ccccc1` the outcome was “inactive”.
In the case of `Cc1cc2cc(CNC(=O)C3CCCC3)ccc2n1C`, the outcome is reported as “inactive”.
For `O=C(CCC1CCCCC1)NCc1ccc(F)cc1`, the outcome was “inactive”.
In the case of `Clc1ccc(SCCCCN2CCNCC2)cc1`, the outcome is reported as “inactive”.
With `O=C(NCC1CCCCC1)c1ccc([N+](=O)[O-])cc1` the outcome was “inactive”.
With `CCCCOC(=O)c1ccc(NC(=O)c2nn(C)cc2Br)cc1` the outcome was “inactive”.
With `O=C(NCCSc1ccccc1)c1ccc(Br)cc1` the outcome was “inactive”.
For `Cc1ccc2cc(/C=N/NC(=O)[C@H](C)NC(=O)OC(C)(C)C)c(Cl)nc2c1`, the outcome was “inactive”.
In the case of `CN1CC(=O)NC1=NC(=O)C12CC3CC(CC(C3)C1)C2`, the outcome is reported as “inactive”.
In the case of `CCOC(=O)c1csc(NC(=O)COc2ccc(Cl)cc2Cl)n1`, the outcome is reported as “inactive”.
In the case of `Cc1cc(Br)ccc1OCCCCN1CCCCC1`, the outcome is reported as “inactive”.
With `CCOc1ccc(Cn2c(=O)oc3ccccc32)cc1` the outcome was “inactive”.
In the case of `CC1C/C(=N/N2C(=O)CSC2=S)CC(C)(C)C1` (stereo unspecified), the outcome is reported as “inactive”.
For `CC1=C(/C=C/C(C)=N\NC(=O)c2ccncc2)C(C)(C)CCC1`, the outcome was “inactive”.
In the case of `C/C(=N/NC(=O)c1ccncc1)C1=C(O)CC(C)(C)CC1=O`, the outcome is reported as “inactive”.
With `C=CCNCC(=O)N1N=C(c2ccc3ccccc3c2)CC1c1ccc(OC)cc1` (stereo unspecified) the outcome was “inactive”.
With `CCn1ccc(C(=O)Nc2cccc(Cl)c2)n1` the outcome was “inactive”.
For `CCn1nnc(NC(=O)c2sc3ccccc3c2Cl)n1`, the outcome was “inactive”.
In the case of `CCCc1cc(C(=O)Nc2cccc(C(C)=O)c2)no1`, the outcome is reported as “inactive”.
In the case of `CC(C)(C)c1ccc(OCCC(=O)OCC(=O)NC2CCCCC2)cc1`, the outcome is reported as “inactive”.
In the case of `COC(=O)CCC(=O)Nc1sc(Cc2ccccc2)c(C)c1C(N)=O`, the outcome is reported as “inactive”.
In the case of `COc1ccc(C(CNC(=O)c2cccc(NS(=O)(=O)c3ccc(C)c(F)c3)c2)N2CCCC2)cc1` (stereo unspecified), the outcome is reported as “inactive”.
With `Cc1noc2ncnc(Sc3ccc(Br)cc3)c12` the outcome was “inactive”.
With `COC(=O)c1ccccc1Sc1ncnc2onc(C)c12` the outcome was “inactive”.
For `CCOC(=O)CNc1ccc(C(=O)OCC)cc1[N+](=O)[O-]`, the outcome was “inactive”.
With `CC(C)c1ccc(N2C(=O)NC(=O)/C(=C/C=C/c3ccco3)C2=O)cc1` the outcome was “inactive”.
For `Brc1ccc(CSc2nnc(-c3ccco3)o2)cc1`, the outcome was “inactive”.
For `CCCc1ccc(OCc2ccc(C(=O)N/N=C/c3cccnc3)o2)cc1`, the outcome was “inactive”.
In the case of `CN1C(=O)NC(=O)/C(=C/c2ccc([N+](=O)[O-])s2)C1=O`, the outcome is reported as “inactive”.
For `O=c1oc(/C=C/c2ccc([N+](=O)[O-])s2)nc2ccccc12`, the outcome was “inactive”.
In the case of `NC(=O)c1ccc(N=Cc2ccc([N+](=O)[O-])s2)cc1`, the outcome is reported as “inactive”.
With `Cc1cc(C)n(CC(=O)N/N=C/c2ccc([N+](=O)[O-])s2)n1` the outcome was “inactive”.
With `NNC(=O)CNC(=O)C12CC3CC(CC(C3)C1)C2` the outcome was “inactive”.
With `COc1ccccc1C1=NOC(COC(=O)c2ccc([N+](=O)[O-])cc2)C1` (stereo unspecified) the outcome was “inactive”.
In the case of `COCCNC(=O)c1cc2cc(Cl)cc(Cl)c2oc1=O`, the outcome is reported as “inactive”.
For `Cc1cccc(OC(=O)c2sc3ncn(C)c(=O)c3c2C)c1`, the outcome was “inactive”.
In the case of `CCn1c2ccccc2c2cc(CNCc3ccc(OC)cc3OC)ccc21`, the outcome is reported as “inactive”.
For `O=C(COc1ccc(Cl)cc1)OCC(=O)N1CCCc2ccccc21`, the outcome was “inactive”.
In the case of `CC(C)(C)/C(O)=C/c1nc2ccccc2oc1=O`, the outcome is reported as “inactive”.
With `COc1ccc(NC(=O)c2cnc(SC)nc2)cc1` the outcome was “inactive”.
With `COc1ccc(NC(=O)CO/N=C2/CCCc3nonc32)c(OC)c1` the outcome was “inactive”.
For `CCOC(=O)N1CCC(N2CCCC(C(=O)c3ccc4cc(OC)ccc4c3)C2)CC1` (stereo unspecified), the outcome was “inactive”.
In the case of `COc1ccc(C(=O)COC(=O)c2ccc(Cl)nc2)c(OC)c1`, the outcome is reported as “inactive”.
With `O=C(COC(=O)CC1CCCC1)Nc1ccc(OC(F)F)cc1` the outcome was “inactive”.
In the case of `Cc1cc(C)cc(OC(=O)c2cccnc2)c1`, the outcome is reported as “inactive”.
For `CCCCOC(=O)c1ccc(OC(=O)c2cccnc2)cc1`, the outcome was “inactive”.
With `CCc1cccc(OCCCn2ccnc2)c1` the outcome was “inactive”.
With `CN1/C(=C\C(=O)COC(=O)c2ccc([N+](=O)[O-])o2)C(C)(C)c2ccccc21` the outcome was “inactive”.
For `CN1/C(=C\C(=O)COC(=O)C2COc3ccccc3O2)C(C)(C)c2ccccc21` (stereo unspecified), the outcome was “inactive”.
With `C=CC(=O)Oc1ccc(N2Cc3ccccc3C2=O)cc1` the outcome was “inactive”.
In the case of `CC1=NN(C(=O)CCCc2ccccc2)C(O)(C(F)(F)F)C1` (stereo unspecified), the outcome is reported as “inactive”.
With `Cc1ccc(/C(O)=C/c2nc3ccccc3oc2=O)cc1` the outcome was “inactive”.
With `COc1ccc(OCCCC(=O)Nc2ccc(N3CCOCC3)cc2)cc1` the outcome was “inactive”.
For `CN(CC(=O)Nc1ccc(Cl)cc1)C1CCCCC1`, the outcome was “inactive”.
In the case of `CCOCCOC(=O)c1ccc(NC(=O)C2COc3ccccc3O2)cc1` (stereo unspecified), the outcome is reported as “inactive”.
